Drawing on PubChem BioAssay (NCI), this text covers growth for 40 compounds.

Structures are written as SMILES. The panel holds about 83,000 compounds, 20% with a hit somewhere; the sample as a whole holds those more often.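 Percent growth is the endpoint: 0 to 100 indicates growth inhibition (40 means 60% inhibition), 0 means no net growth, and negative values indicate cell death.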 Values without a mark were called inactive. The source made the active and inactive calls. The calls were made as follows: active = growth percent below 10; inactive = the rest.

The assay relates to HL-60(TB) leukemia. As to the kind of experiment: NCI-60 one-dose screen, 48 h (100 = growth as untreated, 0 = no growth, -100 = all killed). The note with it: 10 µM unless noted.
In the case of `[N-]=[N+]=Nc1ncc(-c2ccc(C(F)(F)F)cc2)c(NC2CCCCCC2)n1`, the growth was -14.7% [100 µM] (active). Then `CC(C)CCN(CCC(C)C)CC(=O)Nc1ccc(S(=O)(=O)c2ccc(NC(=O)CN(CCC(C)C)CCC(C)C)cc2)cc1`, with 19.1%; and `CCN(CC)CCC(CNc1c(C)cnc2cc(Cl)ccc12)c1ccc(Cl)cc1` (stereo not given), with 52.5%; and `CN1C2CCC1/C(=C\c1ccc(Cl)cc1)C1=C2[C@@H](c2ccc(Cl)cc2)C(C#N)=C(N)O1` (stereo not given in full), with 81.8%.

Consider `COc1cc2ncnc3c2cc1OCCCCCN(C)Cc1ccc(Br)cc1N3`, for which the growth is 33.7%. To `NC1C(N)C(N)C1N` (stereo not given) belongs 93.8%; to `COCCOc1ccc(-c2nc3ccc(-c4nc5ccc(N6CCN(C)CC6)cc5[nH]4)cc3[nH]2)cc1`, 3.73% (active); to `CCN(CC)CCN1C(=O)c2c(c(C)c3c(oc4ccc(O)cc43)c2C)C1=O`, -6.29% (active).

Consider `COc1cc(C2c3cc4c(cc3C(OC(=O)C[n+]3ccccc3)C3COC(=O)C23)OCO4)cc(OC)c1OC` (stereo not given), for which the growth is -32.5% (active). To `NC(=N\N=C/Cc1ccccc1)/C(N)=N\N=C\Cc1ccccc1` belongs 70.8%. Then `Clc1ccc2c(NCCCCNc3nc(N4CCOCC4)nc4ccccc34)ccnc2c1`, with -59.8% (active). To `O=C(NC(Cc1ccc(O)cc1)C(=O)N=Nc1c(O)[nH]c2ccccc12)c1ccccc1` (stereo not given) belongs 101%. As to `N#Cc1nn(-c2ccccn2)c(N)c1C#N`, the growth was 96.1%. To `COc1cccc(C(=O)O)c1OC` belongs 106%. To `COc1ccccc1N1CCN(CC(O)COc2c(Br)c(Br)c(Br)c3c2OC(C)(C)C3)CC1` (stereo not given) belongs 10.3%; to `CCCCCCCCNc1ncnc2c1ncn2Cc1nnc2c3ccccc3c(Cl)nn12`, 29.2%.

Take `CCOC(=O)CC(C#N)(CC(=O)OCC)C(=O)OCC`: the growth was 102%. `C=CCOc1ccc(/C(O)=C2\C(=O)C(=O)N(c3nccs3)C2c2ccccc2F)cc1` (stereo not given): the growth is 81.1%. As to `COc1cc2c(cc1O)CC[C@@H]1C2CC[C@@]2(C)C1CC[C@@H]2O` (stereo not given in full), the growth is -3.13% (active). To `CCCCN1CCN(c2ccc3nc(-c4ccc5nc(-c6ccc(OCC)c(OCC)c6)[nH]c5c4)[nH]c3c2)CC1` belongs 3.99% (active). As for `COc1ccc(C2CC(c3ccc(Cl)cc3)=NN2/C=C2\SC(=S)N(NC(=O)Cc3ccccc3Nc3c(Cl)cccc3Cl)C2=O)cc1` (stereo not given), the growth is 64.7%. Take `Nc1nc2ccc3[nH]ncc3c2c2c1CCCC2`: the growth was -23.4% (active). As to `Cc1cc(Nc2nc(N3CCNCC3)nc3ccccc23)n[nH]1`, the growth is 106%. To `O=C(CC1Sc2ccccc2NC1=O)NNc1cccc(Cl)c1Cl` (stereo not given) belongs 9.18% (active); to `COc1ccc2c(c1)/C(=N/c1n[nH]c(=S)s1)C(=O)N2`, 61.6%. Then `COc1ccc(S(=O)(=O)c2ccc(C(N)=O)cc2)cc1NC(=O)c1[nH]c(C)c2c1CCCCC2=O`, with 4.2% (active); and `OC1(c2ccccc2)c2ccccc2N(c2ccccc2)c2ccc(Cl)cc21` (stereo not given), with -22.2% (active). To `O=C1NC(=O)c2c1c1c3ccccc3[nH]c1c1oc3ccc(F)cc3c21` belongs 99.5%; to `CC(N)C(Cc1ccc(Cl)cc1)c1ccc(Cl)cc1` (stereo not given), 25.9%. Take `Nc1nc2c(ncn2[C@@H]2O[C@H](CS)[C@@H](O)[C@H]2O)c(=O)[nH]1`: the growth was 101%.

Turning to `Cn1cc(-c2csc(-c3cn(C)c4ncccc34)n2)c2cccnc21`, the growth was 95.2%. To `Nc1nc(-c2ccccc2)cs1` belongs 115%; to `COc1cccc2c1C(=O)c1c(O)c3c(c(O)c1C2=O)C[C@@](O)(/C(C)=N/NC(=O)c1ccc(Cl)cc1)C[C@@H]3OC1CC(N)C(O)C(C)O1` (stereo not given in full), -53.4% (active); to `C#CCOc1cccc(-c2ncnc3cc(NC(=O)C=C)ccc23)c1`, 16.9%.

For the compound `CC(C)(C)c1nc(-c2ccc(O)c(O)c2)cs1`, the growth is -5.29% (active).

On to `COc1ccc2c(O)c(/C=C3\N=Nc4ncccc43)oc2c1C[C@@H]1CCNC[C@H]1F`, for which the growth is -23.3% (active). Then `CN1C[C@@H](c2ccc(Cl)cc2)[C@]2(NC(=S)N(c3ccc(F)c(Cl)c3)C2=O)[C@@]12C(=O)NC1C=CC(Cl)=C[C@H]12` (stereo not given in full), with -17.9% (active). Then `CCOC(=O)C1=CSC2=NC3=C(CCC/C3=C\c3cc(OC)c(OC)c(OC)c3)C(c3cc(OC)c(OC)c(OC)c3)N12` (stereo not given), with 51.5%; and `CCOC(=O)c1c(C(=O)c2cn(C)c3ccc(Br)cc23)c(-c2cn(C)c3ccc(Br)cc23)n(NC(=O)OC(C)(C)C)c1C`, with 100% [100 µM]; and `O=C(CCCCCCCCC(=O)N/N=C\c1ccccc1O)N/N=C\c1ccccc1O`, with 14.8%.
